Compound activity (PubChem)
HT1080NT lethal = kills 2HG-producing HT-1080-NT fibrosarcoma cells | HT-1080-NT fibrosarcoma viability, CellTiter-Glo ATP luminescence, 48 h | Potency, µM (top dose mostly 46.1 µM), without a hit: at the highest dose activity, negative = less viability, usual class: cytotoxic | 360,000 tested, 1.6% active | AID 686970;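 further: NT is the 2HG producing partner of a matched IDH1 knockdown line; 0% = DMSO-treated cells and -100% = media-only wells without cells; nearly all actives have a fitted effect of over 55% in size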
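HT-1080-NT fibrosarcoma cells (2HG-overproducing), 750 cells/well in RPMI with 5% FBS, dosed after 2 h and incubated 48 h at 37C. CellTiter-Glo luminescence normalized to DMSO and no-cell wells; concentration-response curves fitted and classed.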
KB-3-1 tox = KB-3-1 parental cell cytotoxicity; KB-3-1 viability, CellTiter-Glo ATP luminescence, 72 h; Potency, µM (highest dose often 46.1 µM), most hits filed as cytotoxic; 400,000 tested, 1.4% active; further: on the % scale 0 is the no-effect control and ±100 the full control effect; nearly all actives have a fitted effect of over 60% in size
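Cytotoxicity measured as CellTiter-Glo luminescence after 72 h at 37 C. Compound titrations were pinned onto drug-naive KB-3-1 parental adenocarcinoma cells grown in DMEM with 10% FBS, and normalized data fitted to concentration-response curves.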
S2 tox = viability counter-screen for ATXN expression inhibitors; 400,000 tested, 0.49% active; AID 651635; Potency, µM (top dose mostly 56.7 µM), actives largely listed as cytotoxic; S2 cells (HEK-293 line with an ATXN2-luciferase reporter) viability, CellTiter-Fluor protease fluorescence, 24 h; further: nearly all actives have a fitted effect of over 40% in size
HT1080 IDH1KD tx = HT-1080 IDH1 knockdown cell toxicity (counter line); HT-1080 IDH1 knockdown viability, ATP luminescence, 48 h; Potency, µM (highest dose often 46.1 µM), for the others: top-dose activity, negative = toxicity, most hits filed as cytotoxic; 360,000 tested, 2% active; AID 686971;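 further: 0% = DMSO wells and -100% = cell-free medium wells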
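% activity derives from luminescence (CellTiter-Glo), normalised to DMSO and no-cell wells. HT-1080-IDH1KD cells, 750/well, had 48 h compound exposure at 37 °C.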
ATXN2 expr inh = reduces ATXN2 reporter expression in HEK-293 cells | HEK-293 ATXN2-luciferase reporter, luminescence, 24 h | Potency, µM (doses to about 57 µM), for inactives: at the highest dose activity change, negative = inhibition, most hits filed as inhibitors | 360,000 tested, 0.72% active | AID 1745845; further: on the % scale 0 is the no-effect control and ±100 the full control effect; nearly all actives have a fitted effect of over 55% in size
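ATXN2-luciferase reporter cells (luciferase flanked by upstream and downstream ATXN2 gene portions) were treated 24 h at 37 °C with compounds at up to 57 uM. SteadyGlo luminescence gave expression; GF-AFC fluorescence gave viability.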
KB-V1 cytotox = KB-V1 MDR subline cytotoxicity | KB-V1 MDR cells viability, CellTiter-Glo, 72 h | 400,000 tested, 3.4% active | Potency, µM (top dose mostly 46.1 µM), actives largely listed as cytotoxic; further: on the % scale 0 is the no-effect control and ±100 the full control effect; nearly all actives have a fitted effect of over 60% in size
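KB-V1, DMEM (no phenol red) + 10% FBS; cpd pin-transferred, titration series; 72 h, 37 degrees C; CellTiter-Glo, luminescence. Data normalized, curve-fit.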
* = called active by the depositor; i = inactive; ? = inconclusive; . = not tested or not shown; ! = not active in a repeat; [ ] = dose if it differs, or a comment. The list is not random: actives were taken first. Their share in the collection is about 6.2%. The call rests on the fitted dose curve; in most records, active means well fitted curve in the direction sought with a large enough effect; inconclusive means small, poorly fitted or top-dose-only effect, or another doubt; inactive means no such curve, though single readings can be large; an effect the other way counts as inactive or inconclusive. Potency means the concentration at half of the fitted maximal effect.

SMILES | HT1080NT lethal | KB-3-1 tox | S2 tox | HT1080 IDH1KD tx | ATXN2 expr inh | KB-V1 cytotox
COc1cc(/C=N/NC(=O)Nc2ccccc2)ccc1OC(C)=O | 10% | i | i | 15% | 77% | i
CC(NC1CCCC1)C(=O)Nc1ccccc1-c1ccccc1 (stereo unspecified) | 4% | i | i | 0% | -7% | 12µM*
CCOc1cc(NS(=O)(=O)c2ccccc2)c(OCC)cc1NC(=O)c1ccco1 | 2% | i | i | -4% | -8% | 15µM*
Cc1nc(C)c(CC(=O)N2CCOc3ccc(CN4CCOCC4)cc3C2)s1 | . | . | i | . | . | .
COc1ccc(Cn2nnnc2C(c2cccs2)N2CCCCCC2)cc1 (stereo unspecified) | -18% | ? | i | -18% | -13% | 16µM*
O=C(Nc1cccc(Cl)c1)Nc1nnc(-c2ccncc2)s1 | ? | 13µM* | . | 10µM* | ? | ?
c1ccc2nc(-c3nc4ccccc4[nH]3)ccc2c1 | 26µM* | ? | i | 13µM* | ? | ?
Cc1cccc2cc(CN(CC3CCCO3)C(=O)c3ccccc3F)c(N(C)C)nc12 (stereo unspecified) | . | . | i | . | . | .
C=CCOc1ccc(CN(C)C(=O)c2ccc(CNS(=O)(=O)c3ccc(C)c(C)c3)cc2)cc1 | ? | 13µM* | i | ? | -19% | ?
CCOC(=O)C(=CNc1cc(C)nn1-c1ccccc1)C(=O)OCC | -15% | i | i | -25% | -33% | 4.6µM*
COc1ccc(CCNC(=O)c2ccc3nc(-c4ccco4)c(-c4ccco4)nc3c2)cc1OC | ? | ? | i | ? | ? | 7.3µM*
Cc1ccc2c(c1)CN(CCNC(=O)c1cccc(Cn3cccn3)c1)CC(C)O2 (stereo unspecified) | . | . | i | . | . | .
Cc1nn(C)cc1CN(C)C(=O)c1nn2c(c1Cl)NC(c1cccs1)CC2C(F)(F)F (stereo unspecified) | -18% | i | i | -14% | -11% | 18µM*
CCOc1ccc(N=C2SC(C(=O)Nc3ccccc3C#N)C(N)=C2C(=O)Nc2ccc(Cl)cc2)cc1 (stereo unspecified) | 10% | i | i | 9% | 9% | i
CC1=C(C(=O)N(C(C)C)C(C)C)CC(CC(=O)NCC2CCCCC2)C(=O)N1Cc1ccc(C(C)(C)C)cc1 (stereo unspecified) | ? | . | . | 23µM* | . | i
CCOc1cccc(-c2nnc3sc(COc4ccc(C)cc4)nn23)c1 | 14% | i | i | 12% | -15% | i
CCCN(C(=O)c1cc2c(=O)n(CC)c3ccccc3c2s1)c1ccccc1F | . | i | i | . | -8% | i
O=C(COCc1nc2ccccc2c(=O)[nH]1)NCC1CCCCC1 | -5% | i | i | -30% | 11% | i
COc1cccc(/C=C2/CCC(CN(C)C)C2=O)c1 (stereo unspecified) | ? | ? | . | ? | 13µM* | ?
Nc1cc(Cl)cc2c1-c1ccc(Cl)cc1C2O (stereo unspecified) | -15% | ? | ? | -10% | -5% | ?
CC1CN(CCCCOc2ccc(C(C)C)cc2)CC(C)O1 (stereo unspecified) | 0% | i | i | -11% | -15% | ?
O=C(/C=C/c1ccco1)NC(=S)Nc1ccc(O)c(-c2nc3ccccc3s2)c1 | ? | 5.8µM* | ? | ? | ? | ?
COc1cccc(CNc2nc3cc(-c4ccccc4CO)sc3c(=O)n2C)c1 | 29µM* | ? | ? | ? | -4% | i
Cc1ccccc1NC(=O)c1cc(N)ccc1N1CCCCC1 | -6% | i | i | -18% | 6% | 15µM*
CCOc1ccc(C(=O)Nc2cc(C)ccn2)cc1 | ? | ? | i | 12µM* | ? | 13µM*
SMILES | HT1080NT lethal | KB-3-1 tox | S2 tox | HT1080 IDH1KD tx | ATXN2 expr inh | KB-V1 cytotox
O=c1c2cnn(-c3ccccc3)c2nc(-c2cccs2)n1-c1cccc(Cl)c1 | 3% | ? | ? | 0% | -18% | 10µM*
CCn1c(N2CCN(S(=O)(=O)c3ccc(F)cc3)CC2)nc2ccccc21 | -14% | ? | i | -15% | -20% | 12µM*
COc1cc(C)c(CN2CCOc3ccc(C(O)c4cccnc4)cc3C2)cc1C (stereo unspecified) | . | . | i | . | . | .
Cc1c(CCOC(=O)c2ccc(N3CCOCC3)c([N+](=O)[O-])c2)sc[n+]1CC#N | 23µM* | 21µM* | ? | ? | ? | ?
CCCN(CCC)C(=O)c1ccccc1C(=O)N(CCC)CCC | -3% | i | ? | 0% | -7% | 8.2µM*
CCC1(c2ccc(F)cc2)NC(=O)N(CC(=O)N2CCc3ccccc32)C1=O (stereo unspecified) | -9%[9.24 µM] | i | i | -16% | 8% | i
Cc1ccccc1N/C(SCc1ccc(Cl)cc1)=C(/C#N)C(=O)NCc1ccco1 | ? | ? | i | ? | ? | 12µM*
Fc1ccc(Nc2nc(NCc3cccs3)nc3ccsc23)cc1 | ? | i | ? | 0% | 0% | i
N#C/C(=C\c1c(N(Cc2ccccc2)Cc2ccccc2)nc2ccccn2c1=O)C(N)=O | 0% | i | ? | 0% | 0% | ?
COc1cc2nc(CCc3nc4cc(OC)c(OC)cc4[nH]3)[nH]c2cc1OC | . | i | . | . | . | i
CN(C)/C=C1\C(=O)ON=C1c1ccccc1 | -12% | i | i | 15% | 5% | i
Cc1nc(-c2cccc(NC(=O)Cc3ccccc3)c2)cs1 | 2% | i | i | -3% | 0% | 16µM*
O=C(CSc1cn(CC(=O)N2CCCC2)c2ccccc12)Nc1ccc(Cl)cc1 | . | i | ? | . | -8% | i
CC1=C(C(=O)Nc2ccccc2)C(c2ccncc2)n2nc(SCc3ccccc3F)nc2N1 (stereo unspecified) | . | i | i | . | -4% | i
Cc1nc2cc(NCc3nc4ccccc4n3Cc3ccccc3)ccc2n1C | ? | i | ? | ? | 48% | 10µM*
CN1C(=O)CSc2ccc(NC(=O)N3CCc4ccccc43)cc21 | -28% | i | i | -7% | 79% | 16µM*
O=C(CCSCc1ccccc1Cl)N1CCN(c2cccc(Cl)c2)CC1 | -17% | i | ? | -2% | -23% | 21µM*!
CN(C)S(=O)(=O)N1CCC(Oc2cccc(C(=O)NC3CCCCCC3)c2)CC1 | ? | i | i | -15% | -30% | 1.3µM*
COc1ccc(S(=O)(=O)N2CCc3ccccc3C2)cc1OC | -1% | i | i | -3% | 8% | i
